Gli-Sufu block – antagonists of Gli-Sufu signaling | Sufu-KO-LIGHT fibroblasts, Gli luciferase reporter luminescence | inhibition, % at 5 µM | 340,000 tested, 0.74% active | AID 588413;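 active means inhibition above about 55%, limit read from the data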;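 further: 0% = DMSO-treated cells and 100% = wells with medium but no cells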
Mdm2-MdmX inh – inhibitors of human Mdm2/MdmX interaction; O15151+Q00987; SaOS-2 split-luciferase Mdm2/MdmX complementation, luminescence; inhibition, % at 8 µM; 330,000 tested, 3% active; AID 485346;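 active means inhibition of at least 50% at 8 µM in the primary screen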
Jurkat NFkB inh – lowers PMA/ionomycin-induced NF-kB signal in Jurkat cells. PMA/ionomycin-induced NF-kB luciferase reporter, luminescence. inhibition, % at 4 µM. 330,000 tested, 0.53% active. AID 435003; in the data active means inhibition above about 50%
Beta apoptosis – beta cell apoptosis inhibition | INS-1E cytokine-induced death, ATP luminescence, 48 h; percent of positive-control rescue, neutral wells zero | protection from apoptosis, % (test concentration not listed) | 300,000 tested, 0.8% active;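 active means Every replicate reaches about 75%, or at least half do and their mean reaches it too, limit read from the data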;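 further: 0% = cytokine-treated negative control wells and 100% = positive control rescue; higher means more ATP so stronger rescue from cytokine killing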
697 NFkB inh – inhibitors of the PMA/ionomycin-induced NF-kB reporter in 697 B cells; 697 B-cell NF-kB luciferase reporter, 16 h; inhibition, % at 4 µM; 330,000 tested, 0.33% active; AID 435022; in the data active means inhibition above about 35%
697 NFkB conf – inhibitors of the PMA/ionomycin-induced NF-kB reporter in 697 B cells, retest. 697 B-cell NF-kB luciferase, 16 h. shares compounds with 697 NFkB inh. inhibition, % at 4 µM. 2,000 tested, 35% active; in the data active means inhibition mostly above about 28%, no sharp cut-off; inactive means mostly below about 22%
* = called active by the depositor; x = not tested or not shown. Only some compounds are listed: those with a hit (about 4% of all), similar ones and a draw of the others.

SMILES	Gli-Sufu block	Mdm2-MdmX inh	Jurkat NFkB inh	Beta apoptosis	697 NFkB inh	697 NFkB conf
N#Cc1c(/N=C/c2cccs2)sc2c1CCCCC2	-26.5	44.5	-134.6	-0.2	-426.0	-209.3
Cc1ccccc1-c1nnc(SCC(=O)Nc2cccc(C)c2C)o1	-16.0	-46.3	-32.7	-7.3	37.4*	13.8
CCN(CC)c1ccc(/C=C2/C(=O)ON=C2C)cc1	-11.1	25.8	13.8	-2.5	39.5*	36.0*
O=c1cc(-c2ccc(O)cc2)oc2c(-c3c(O)cc(O)c4c(=O)cc(-c5ccc(O)cc5)oc34)c(O)cc(O)c12	34.3	12.8	-5.6	x	30.2	x
COc1ccc(C(=O)Nc2ccc(OC)c([N+](=O)[O-])c2)cc1Br	11.8	1.5	6.9	1.6	39.2*	34.8*
CC(=O)OCC(=O)C1(O)CCC2C3CCC4=CC(=O)CCC4(C)C3(F)C(O)CC21C (configuration not stated)	16.7	x	x	x	x	x
CN(CC(=O)Nc1c(Cl)cccc1Cl)C(=O)CNC(=O)c1ccco1	-1.6	10.1	-1.8	-3.7	12.4	x
O=C(O)Cc1sc(N/N=C\c2ccccc2)nc1-c1ccccc1	-5.2	-55.4	-72.6	2.0	-78.9	x
COc1ccc(Cn2c(C3CC3)nc3ccc(NC(C)=O)cc3c2=O)cc1	-91.3	-184.5	-131.0	-7.4	-253.6	-199.4
Cc1cccc(-c2nc(CSc3nc4c(c(=O)[nH]3)CCC4)c(C)o2)c1	-3.0	23.8	23.9	-5.8	38.9*	20.7
COc1ccccc1C(=O)NC(=S)Nc1cccnc1Cl	-51.7	9.9	-125.0	2.2	-250.1	-331.5
Cc1ccc(C(=O)N2CCCC(c3ccc(Cl)cc3)=N2)cc1	6.5	29.2	-1.7	9.6	42.1*	38.9*
C/C(=N\Nc1ccc(C(F)(F)F)cn1)c1ccncc1	19.2	-3.4	-44.5	1.2	-39.6	x
Cc1nc2c(ncn2-c2ccccc2)c(=O)n1NC(=O)CN1CCCCC1	-3.5	9.9	5.5	x	5.8	x
CCNc1nc(N2CCCC2)nc(N2CCCC2)n1	6.9	20.6	2.7	0.3	-48.7	x
COc1ccc(S(=O)Cc2ccc(C(=O)N3CCN(C(=O)c4ccco4)CC3)o2)cc1 (configuration not stated)	5.5	-11.8	20.7	-3.4	-10.6	x
Cc1onc(-c2ccccc2)c1C(=O)Nc1ccc(S(=O)(=O)N2CCOCC2)cc1	-28.3	14.6	-6.9	-4.8	0.8	x
CCC1(O)CCCC2C3CCC4CC(=O)CCC4(C)C3C(=O)CC21C (configuration not stated)	-5.7	x	x	x	x	x
Cc1c(Cc2ccccc2)c(=O)oc2c(C)c(OCC(=O)NCC3CCC(C(=O)O)CC3)ccc12 (configuration not stated)	-14.0	-9.9	-10.8	7.0	39.5*	26.8
Cc1ccc(-c2csc(N/N=C/c3ccco3)n2)c(C)c1	-13.3	31.6	-88.6	3.4	-402.7	-20.4
CC(C)N1C(=O)S/C(=C/c2ccc3c(c2)n(C)c(=O)n3C)C1=O	11.1	45.1	-7.7	-3.3	47.1*	40.4*
CNc1ncc(C(=O)c2ccc(-c3ccccc3)cc2)s1	-54.3	-142.0	-119.8	4.5	-350.5	-178.0
COc1ccc(CC(=O)Nc2ccc(N3CCOCC3)cc2)cc1S(=O)(=O)N1CCOCC1	-5.1	11.9	4.5	4.2	38.6*	-7.3
CCOc1ccc2nc(-c3ccccc3)[nH]c2c1	-102.7	-78.4	-36.1	17.1	-298.1	-272.2
CC1=Nc2cc(C(=O)O)ccc2Sc2c(C)ccc(C)c21	-5.5	6.3	-8.1	-0.2	15.7	x
SMILES	Gli-Sufu block	Mdm2-MdmX inh	Jurkat NFkB inh	Beta apoptosis	697 NFkB inh	697 NFkB conf
CCN(CC(=O)Nc1ccc(S(=O)(=O)N2CCCC2)cc1)Cc1ccccc1	6.2	-5.9	8.0	4.0	10.4	x
COc1cccc(C(=O)N=c2sc3cc(S(C)(=O)=O)ccc3n2C)c1	-38.4	-25.4	-61.4	3.6	-64.9	x
CC(C)(CNC(=O)C1CCCN1C(=O)c1cccs1)N1CCOCC1 (configuration not stated)	-0.4	-16.7	-1.2	-1.7	56.8*	-6.6
O=C(CSCCO)Nc1ccc(C23CC4CC(CC(C4)C2)C3)cc1	15.2	-87.2	-43.5	x	56.7*	65.5*
Cc1cc(C(=O)Nc2ccc(Cl)cc2)n(-c2ccccc2)n1	1.6	-26.7	-17.9	1.1	-15.3	x
CCn1c(=O)cc(OCC(=O)NCc2ccc(C)o2)c2ccccc21	10.1	30.5	5.7	-4.4	36.1*	41.8*
CCC(C)[C@H](NS(=O)(=O)c1ccc(C)cc1)C(=O)N1CCC(C(=O)N2CCC(C(N)=O)CC2)CC1 (some centres not stated)	33.8	5.1	1.8	-1.9	-14.6	x
O=C(CN1C(=O)NC2(CCCCCC2)C1=O)c1ccc2c(c1)OCCO2	-60.4	-119.6	-110.1	-2.4	-266.5	-131.8
COc1ccc(-c2noc(N3CCC(C(=O)Nc4ccc(OC)c(OC)c4)CC3)n2)cc1	-5.8	21.2	16.6	1.4	46.7*	38.0*
COc1cc2c(cc1NC(=O)CSCC(=O)O)oc1ccccc12	-3.5	-28.7	2.5	-7.9	35.7*	-0.9
N#CC1C=Cc2ccccc2N1C(=O)c1ccccc1 (configuration not stated)	-3.3	20.9	-4.0	-10.9	28.4	x
CCCC(=O)N(CC(=O)Nc1sc(C)c(C)c1C(N)=O)Cc1ccccc1	1.6	0.3	0.2	-3.5	5.5	x
CCCCCCn1c(-c2ccco2)nc2oc3cc(OC)ccc3c(=O)c2c1=O	21.8	8.6	7.3	12.5	41.7*	35.5*
COC(=O)c1cc(NC(=O)Nc2cc(OC)ccc2OC)cc(C(=O)OC)c1	6.4	12.7	7.4	6.6	39.1*	33.7*
O=C(Nc1ccccn1)c1ccc(CN(c2ccccc2)S(=O)(=O)c2ccccc2)cc1	4.1	-4.9	0.7	x	-7.8	x
COc1cc(NC(=O)C(C)Oc2ccccc2)ccc1NC(=O)COc1ccccc1 (configuration not stated)	-2.9	27.5	13.0	-9.1	11.0	x
CCOC(=O)N1CCN(CC(=O)Nc2ccc([N+](=O)[O-])cc2C(=O)Nc2ccccc2F)CC1	5.7	33.1	41.8	14.4	38.3*	38.7*
CCC(=O)Nc1cccc(-c2cnc3ccccc3n2)c1	-64.2	-18.0	-33.8	-1.1	-66.5	x
CCCNC(=O)CSCc1nc(-c2ccc(SC)cc2)oc1C	24.0	8.6	-11.2	-6.2	48.3*	42.2*
COC(=O)[C@]1(C)N[C@H](CN(C)C(=O)NC(C)C)[C@@H]2C(=O)N(C)C(=O)[C@@H]21	-2.5	8.9	-7.0	-4.1	1.4	x
O=C(c1ccc(Cn2c(=S)[nH]c3cc4c(cc3c2=O)OCO4)cc1)N1CCN(c2ncccn2)CC1	x	31.5	19.1	0.9	55.6*	-7.1
COc1ccc(-c2noc(N3CCC(C(=O)Nc4ccccc4Cl)CC3)n2)cc1	4.8	19.4	19.7	1.6	39.1*	19.4

Compound activity: PubChem BioAssay, several laboratories
